CBX7 AlphaScr = CBX7 chromodomain binding inhibitors, primary screen, biochemical, AlphaScreen; Chromobox protein homolog 7 (Homo sapiens), O95931; AlphaScreen His6-CBX7 / biotin-H3K27me3 peptide binding; active compounds read low; normalised signal (fraction of DMSO) (test concentration not listed); 1.1% of 66,000 active; AID 1224903, 2016; in the data active means normalised signal below about 0.5
Target sequence (O95931 whole entry, looked up): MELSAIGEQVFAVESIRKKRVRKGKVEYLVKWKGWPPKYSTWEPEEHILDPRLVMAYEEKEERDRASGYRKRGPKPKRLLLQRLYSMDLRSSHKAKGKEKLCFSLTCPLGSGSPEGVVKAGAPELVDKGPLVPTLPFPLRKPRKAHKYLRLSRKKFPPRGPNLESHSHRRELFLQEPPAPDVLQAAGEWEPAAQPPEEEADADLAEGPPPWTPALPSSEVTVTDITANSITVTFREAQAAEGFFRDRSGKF
An asterisk follows results filed as active; ! = repeats disagree. Shown is part of a subset that was picked to be rich in hits.

What do the screens show for `CCc1ccccc1NC(=O)C1CCN(S(=O)(=O)c2ccc(F)cc2)CC1`?
CBX7 AlphaScr: 1

What do the screens show for `O=C(Nc1ccc2oc(-c3ccc4ccccc4c3)nc2c1)c1ccccc1F`?
CBX7 AlphaScr: 0.95

What do the screens show for `CCC(=O)N1CCc2cc(S(=O)(=O)NCCN3CCC(C)CC3)ccc21`?
CBX7 AlphaScr: 1.1

What do the screens show for `COc1ccccc1OCc1nc(-c2ccccc2)no1`?
CBX7 AlphaScr: 1.2

Results for COc1ccc(-c2c(C)nn3c(NCc4ccccn4)cc(C)nc23)cc1OC ?
CBX7 AlphaScr: 0.39*

Results for COc1ccc(-c2nc(-c3ccncc3)no2)cc1 ?
CBX7 AlphaScr: 1.1

What do the screens show for `CN(C)CC(=O)Nc1c2c(nc3c1CCC3)CCCC2`?
CBX7 AlphaScr: 0.23*

Results for Cc1ccc(OCCn2c(C3CC(=O)N(c4cc(C)ccc4C)C3)nc3ccccc32)cc1 (stereo not given) ?
CBX7 AlphaScr: 0.49*

How did CNC(=O)COc1ccc(Nc2nnc(-c3ccccc3)c3ccccc23)cc1 do in these assays?
CBX7 AlphaScr: 0.88

How did NC(=O)CN(C(=O)c1ccccc1)C1(C(=O)Nc2ccc3c(c2)OCCO3)CCCC1 do in these assays?
CBX7 AlphaScr: 1.2

How did CCOc1ccc(Nc2nnc(C(C)(C)C)c(=O)[nH]2)cc1 do in these assays?
CBX7 AlphaScr: 1

What do the screens show for `COC(=O)c1cccc(NC(=O)c2ccc3c(c2)C(=O)N(c2ccc(OC)cc2)C3=O)c1`?
CBX7 AlphaScr: 0.98

What do the screens show for `COc1ccc(NC(=O)c2ccc(C)c(NC3=NC4CS(=O)(=O)CC4S3)c2)cc1` (stereo not given)?
CBX7 AlphaScr: 1

How did Cc1ccc2nc(-c3ccccc3)c(Nc3ccc4c(c3)OCCO4)n2c1 do in these assays?
CBX7 AlphaScr: 1.1

Results for CCCC(=O)NC(c1ccccc1OC)c1cc(Cl)c2cccnc2c1O (stereo not given) ?
CBX7 AlphaScr: 0.84

What do the screens show for `CN(C(=O)c1ccc2c(c1)N(Cc1ccccc1Cl)C(=O)c1ccccc1S2)C1CCCCC1`?
CBX7 AlphaScr: 0.91

What do the screens show for `O=C(Nc1ccc(Cl)c(-c2nc3ccccc3o2)c1)c1ccc2ccccc2c1`?
CBX7 AlphaScr: 1.1

How did CCC(=O)Nc1nc(C)c(-c2csc(Nc3ncccn3)n2)s1 do in these assays?
CBX7 AlphaScr: 1.1

Results for O=C(Nc1ccc2oc(-c3ccccc3Cl)nc2c1)c1ccc(F)cc1 ?
CBX7 AlphaScr: 1

What do the screens show for `Cc1cccn2c(Nc3ccc(C(C)C)cc3)c(-c3ccccn3)nc12`?
CBX7 AlphaScr: 0.26*

Results for CCOC(=O)CC(NCc1cccc(OCc2ccccc2)c1)c1ccc(F)cc1 (stereo not given) ?
CBX7 AlphaScr: 1

Results for COC(=O)c1ccc(Nc2ncnc3c2cnn3-c2cccc(C)c2)cc1 ?
CBX7 AlphaScr: 1

What do the screens show for `Cc1cc(OCCCCCc2c(C)n[nH]c2C)ccc1Cl`?
CBX7 AlphaScr: 0.9

Results for O=C(Nc1nc(-c2ccncc2)cs1)c1ccc(S(=O)(=O)N2CCCCC2)cc1 ?
CBX7 AlphaScr: 1

How did Cc1cccc(C)c1Nc1c(-c2ccccn2)nc2c(C)cccn12 do in these assays?
CBX7 AlphaScr: 0.87

How did CC(=O)Nc1ccc(Nc2nc(-c3c(C)nc4ncccn34)cs2)cc1 do in these assays?
CBX7 AlphaScr: 1

How did CCCN(CCC)S(=O)(=O)c1ccc2c(c1)CCN2C(=O)CC do in these assays?
CBX7 AlphaScr: 0.82

What do the screens show for `Cc1ccc(S(=O)(=O)Nc2ccccc2CNc2ccccc2Br)cc1`?
CBX7 AlphaScr: 1.1

Results for CCCc1cc(-c2nc(-c3cccc([N+](=O)[O-])c3)cs2)ccn1 ?
CBX7 AlphaScr: 0.43*

Results for COc1ccccc1-c1coc2c(CN(C)Cc3ccccc3)c(O)ccc2c1=O ?
CBX7 AlphaScr: 1

Results for Cn1c(CNc2ccccc2O)nc2ccccc21 ?
CBX7 AlphaScr: 0.46*

What do the screens show for `Cc1ccc(-c2csc(N3CCN(Cc4ccc5c(c4)OCO5)CC3)n2)cc1`?
CBX7 AlphaScr: 0.88

Results for CCC(=O)Nc1nc(C)c(-c2csc(Nc3ccc(OC)cc3)n2)s1 ?
CBX7 AlphaScr: 0.5*

How did COc1cccc(CNc2ccc3c(c2)nc(C)n3Cc2ccccc2)c1OC do in these assays?
CBX7 AlphaScr: 0.31*

What do the screens show for `Cc1ccc(C)c(NC(=O)CSc2nnc(Cc3cc(=O)[nH]c(=O)[nH]3)n2-c2ccccc2)c1`?
CBX7 AlphaScr: 1.1

What do the screens show for `Cc1ccc(C)c(NCC(O)Cn2c(C)c(C)c3ccccc32)c1` (stereo not given)?
CBX7 AlphaScr: 0.67

How did COc1ccccc1-c1c(C)nn2c(NCc3ccccn3)cc(C)nc12 do in these assays?
CBX7 AlphaScr: 0.39*

Results for CCc1ccc(Nc2nc(-c3ccccc3)c(CC(=O)O)s2)cc1 ?
CBX7 AlphaScr: 0.94

How did Cn1cc(CC(=O)NCCCN2CCCC2)c2ccccc21 do in these assays?
CBX7 AlphaScr: 0.96

How did Cc1cccc2nc(-c3ccsc3)c(Nc3ccc4c(c3)OCO4)n12 do in these assays?
CBX7 AlphaScr: 0.78

Results for COc1ccccc1Nc1nc(-c2c(C)nc3ccccn23)cs1 ?
CBX7 AlphaScr: 0.96

Results for Cc1ccc(C(=O)Nc2c(C(=O)c3ccc(Br)cc3)oc3ccccc23)cc1 ?
CBX7 AlphaScr: 1.2

Results for Cc1cc(C)c(NC(=O)CSc2nccn2-c2cccc(Cl)c2)c(C)c1 ?
CBX7 AlphaScr: 0.88

What do the screens show for `N#CCCN(CCC#N)S(=O)(=O)c1ccc(C(=O)Nc2nnc(C3CC3)o2)cc1`?
CBX7 AlphaScr: 0.0021*

How did O=C(CC1Sc2ccccc2NC1=O)Nc1ccc2c(c1)OCCO2 (stereo not given) do in these assays?
CBX7 AlphaScr: 1.2

What do the screens show for `COc1ccc(CN(C)CCc2ccccn2)cc1OC`?
CBX7 AlphaScr: 0.47*

Results for Cc1ccc2c(c1)C(c1ccc(F)cc1)N(C(=O)c1ccccc1C(F)(F)F)CC(=O)N2 (stereo not given) ?
CBX7 AlphaScr: 0.93

Results for Cc1cccc(-n2nc3c(c2NC(=O)CCC2CCCC2)CSC3)c1C ?
CBX7 AlphaScr: 0.9

Results for CCOc1ccccc1CNC(=O)C1CCCN(c2nn3c(=O)cc(C)nc3s2)C1 (stereo not given) ?
CBX7 AlphaScr: 0.63

Results for CC(=O)Nc1ccc(Nc2nc(-c3cc4ccccc4o3)cs2)cc1 ?
CBX7 AlphaScr: 0.79

What do the screens show for `Cc1ccc(-n2c(=O)cc(N3CC(C)CC(C)C3)[nH]c2=O)cc1` (stereo not given)?
CBX7 AlphaScr: 1

Results for O=C(Nc1nnc(C2CC2)o1)c1ccc(S(=O)(=O)N2CCCc3ccccc32)cc1 ?
CBX7 AlphaScr: 0.69

Results for COc1ccc(CNc2cc(C)nc3c(-c4ccc(OC)c(OC)c4)c(C)nn23)cc1 ?
CBX7 AlphaScr: 0.92

Results for Cc1cccc(NC(=O)CSc2nccn2-c2ccccc2)c1C ?
CBX7 AlphaScr: 0.77

How did Clc1ccccc1-c1nc(-c2ccncc2)no1 do in these assays?
CBX7 AlphaScr: 1.1

How did COC(=O)CCS(=O)(=O)c1nc(-c2ccc(OC)c(OC)c2)cc(C(F)(F)F)n1 do in these assays?
CBX7 AlphaScr: 1.1

How did Cc1ccc(C)c(N2CCN(C(=O)CC3Sc4ccccc4NC3=O)CC2)c1 (stereo not given) do in these assays?
CBX7 AlphaScr: 0.5*

Results for O=C(C1CCC1)N1CCc2cc(S(=O)(=O)Nc3cccc(Cl)c3)ccc21 ?
CBX7 AlphaScr: 0.92

Results for CC(C)Cn1c(CCCNC(=O)C(C)(C)C)nc2ccccc21 ?
CBX7 AlphaScr: 1.2

Source: PubChem BioAssay (Bradner/Qi Labs at DFCI)
